Experimental data reported in PubChem BioAssay (NCATS).
Records with an inconclusive call do not appear. Entries that show only a call come without a potency. Active and inactive are the calls of the source. The call rests on the fitted dose curve; in most records, active means well fitted curve in the direction sought with a large enough effect; inconclusive means small, poorly fitted or top-dose-only effect, or another doubt; inactive means no such curve, though single readings can be large; an effect the other way counts as inactive or inconclusive.

Experiments:
[1] = biological target: Cellular tumor antigen p53 (Homo sapiens) (UniProt P04637); assay: Primary qHTS for small molecule compounds that upregulate eGFP-tagged delta133p53alpha (in N-terminal) cells. (AID 2060322); conditions: NCI-H358 eGFP-delta133p53alpha fluorescence, 24 h; activation: active compounds read high; further: nearly all actives have a fitted effect of over 75% in size; further: potency means the concentration at half of the fitted maximal effect;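 on activation: cells pre-induced with doxycycline then dosed without doxycycline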
Cellular tumor antigen p53 (Homo sapiens), sequence (P04637 whole entry, looked up): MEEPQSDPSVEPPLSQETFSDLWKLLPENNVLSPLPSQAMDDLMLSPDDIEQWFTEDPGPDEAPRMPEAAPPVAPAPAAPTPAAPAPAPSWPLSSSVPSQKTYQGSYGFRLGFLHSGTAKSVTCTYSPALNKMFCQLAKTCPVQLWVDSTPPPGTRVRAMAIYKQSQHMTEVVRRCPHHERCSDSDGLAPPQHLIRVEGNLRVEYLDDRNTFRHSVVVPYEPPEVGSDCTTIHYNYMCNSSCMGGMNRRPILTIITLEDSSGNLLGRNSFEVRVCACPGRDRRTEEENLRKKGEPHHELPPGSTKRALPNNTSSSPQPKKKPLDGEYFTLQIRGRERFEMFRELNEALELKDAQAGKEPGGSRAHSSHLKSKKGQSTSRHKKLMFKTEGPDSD
Method in brief: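 NCI-H358 cells pre-induced 24 h with 10 ng/ml doxycycline for eGFP-delta133p53alpha, plated dox-free and exposed 24 h at 37C to titrated compounds. Fixed, Hoechst-stained; gated GFP peak intensity by laser scanning cytometry, normalized to DMSO (0%) and 57.5 uM 5-azacytidine (100%).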

[2] = biological target: Aldehyde dehydrogenase, mitochondrial (Homo sapiens) (UniProt P05091); assay: qHTS for Inhibitors of the Aldehyde Dehydrogenase Family (ALDH2) Primary screen (AID 2061308); conditions: ALDH2 enzyme inhibition qHTS, 1536-well; series mostly up to 56 µM; further: nearly all actives have a fitted effect of over 55% in size
[3] = biological target: Retinaldehyde dehydrogenase 3 (Homo sapiens) (UniProt P47895); assay: qHTS for Inhibitors of the Aldehyde Dehydrogenase Family (ALDH1A3) Primary screen (AID 2061315); conditions: ALDH inhibition qHTS; series mostly up to 56 µM

| Compound | activation [1] | Potency [2] | Potency [3] | Potency [1] | activity change, negative = inhibition [2] | activity change, negative = inhibition [3] |
| --- | --- | --- | --- | --- | --- | --- |
| COCC(=O)N1CCc2cc(-c3csc(NC(=O)c4cc(OC)cc(OC)c4)n3)ccc21 | 13.7% (inactive) | inactive | inactive | – | – | – |
| C[C@@H]1O[C@@H](O[C@H]2[C@@H]3C=CO[C@@H](O[C@@H]4O[C@H](CO)[C@@H](O)[C@H](O)[C@H]4O)[C@@H]3[C@@]3(CO)O[C@@H]23)[C@H](OC(=O)/C=C/c2ccc(O)cc2)[C@H](O)[C@H]1O | 6.87% (inactive) | inactive | inactive | – | – | – |
| C[C@@H]1C(=O)O[C@H]2[C@H]1CC[C@@]1(C)C(=O)C=C[C@](C)(O)[C@H]21 | 1.79% (inactive) | inactive | inactive | – | – | – |
| CC1(C)CC[C@]2(C(=O)O[C@@H]3O[C@H](CO)[C@@H](O)[C@H](O)[C@H]3O)CC[C@]3(C)C(=CCC4[C@@]5(C)C[C@@H](O)[C@H](O)[C@](C)(C=O)C5CC[C@]43C)[C@@H]2[C@@H]1O (stereo partly drawn) | -0.893% (inactive) | inactive | inactive | – | – | – |
| CN1CCN(c2ccc(Nc3cc(-c4cccc(-n5ccc6cc(C7CC7)cc(F)c6c5=O)c4CO)cn(C)c3=O)nc2)CC1 | 2.68% (inactive) | inactive | inactive | – | – | – |
| C[C@@H]1CC[C@]2(C(=O)O)CC[C@]3(C)C(=CCC4[C@]5(C)C(CC[C@]43C)C(C)(C)[C@@H](O)[C@H](O)[C@@H]5O)C2[C@]1(C)O (stereo partly drawn) | -4.46% (inactive) | inactive | inactive | – | – | – |
| C=C1C(=O)O[C@@H]2CC(C)=C([C@@H](C)CCCOC(C)=O)[C@@H](O)[C@H]12 | 28.6% (inactive) | inactive | inactive | – | – | – |
| C=C1CCC2C(C)(C)C(O)CCC2(C)C1CCC(C)CCOC(C)=O (stereo not drawn) | 5.36% (inactive) | inactive | inactive | – | – | – |
| Cc1ccc(C(C)C)c(O[C@@H]2O[C@H](CO)[C@@H](O)[C@H](O)[C@H]2O)c1 | -1.53% (inactive) | inactive | inactive | – | – | – |
| C=C(C(=O)O)[C@@H]1CC[C@H](C)[C@@H]2CC(=O)C(C)=C2C1 | -8.04% (inactive) | inactive | inactive | – | – | – |
| CC1CCC2C(C)(C)C(O)CCC2(C)C12Cc1c(O)cc3c(c1O2)CN=C3N (stereo not drawn) | 12.5% (inactive) | inactive | inactive | – | – | – |
| CC1OC(OC2C(O)C(C(=O)O)OC(OC3CCC4(C)C(CCC5(C)C4C=CC4=C6CC(C)(C)CC(O)C6(C)CCC45C)C3(C)C)C2OC2OCC(O)C(O)C2O)C(O)C(O)C1O (stereo not drawn) | -19.1% (inactive) | inactive | inactive | – | – | – |
| COc1ccc2c(c1)C(C(=O)N(Cc1ccc(N(C)C)cc1)c1ccc(C(C)C)cc1)CCC2 (stereo not drawn) | 1% (inactive) | inactive | inactive | – | – | – |
| CC1OC(OC2CCC3(C)C(CCC4(C)C3CC=C3C5CC(C)(C)CCC5(C(=O)OC5OC(CO)C(O)C(O)C5O)CCC34C(=O)O)C2(C)C)C(O)C(O)C1O (stereo not drawn) | 0.763% (inactive) | inactive | inactive | – | – | – |
| COC1=Cc2c(nc3n(c2=O)C(C)C(=O)NC3(O)C(C)C)OC=C1 (stereo not drawn) | -17.6% (inactive) | inactive | inactive | – | – | – |
| C/C=C(\C)C(=O)OC[C@H]1O[C@H](O[C@H]2O[C@H](CO)[C@@H](OC(=O)/C(C)=C/C)[C@H](O)[C@H]2O[C@@H]2O[C@H](CO)[C@@H](O)[C@H](O)[C@H]2O)[C@H](O[C@@H]2O[C@H](CO)[C@@H](O)[C@H](O)[C@H]2O)[C@@H](O)[C@@H]1O | -4.46% (inactive) | inactive | inactive | – | – | – |
| CC(NC(=O)c1ccccc1N)C(=O)O (stereo not drawn) | -20.6% (inactive) | inactive | inactive | – | – | – |
| CC(C)CCNC(=O)[C@H](CC(C)C)NC(=O)[C@H]1O[C@@H]1C(=O)O | -9% (inactive) | inactive | inactive | – | – | – |
| NC[C@H]1CCC[C@@H](CNC(=O)[C@@H](Cc2c[nH]c3ccccc23)NC(=O)N2CCC3(C=Cc4ccccc43)CC2)C1 | 3% (inactive) | inactive | inactive | – | – | – |
| C[C@@H]1O[C@@H](O[C@H]2[C@H](O)[C@@H](C(=O)O)O[C@@H](O[C@H]3CC[C@@]4(C)C(CC[C@]5(C)C4CC=C4C6CC(C)(C)CC[C@]6(C(=O)O)CC[C@]45C)C3(C)C)[C@@H]2O[C@@H]2O[C@H](CO)[C@@H](O)[C@H](O)[C@H]2O)[C@H](O)[C@H](O)[C@H]1O (stereo partly drawn) | -2.29% (inactive) | inactive | inactive | – | – | – |
| Cc1cccc(C)c1-n1c(=O)c2cnc(Nc3ccc(N4CCN(C)CC4)cc3)nc2n2c3ccccc3nc12 | – | inactive | inactive | 30.1 µM (active) | – | – |
| CC1(CO)CCCC2(C)C3COC(=O)C3=CC(O)C12 (stereo not drawn) | -8.04% (inactive) | inactive | inactive | – | – | – |
| CC(=O)O[C@H]1CC[C@@]2(C)C(CC[C@@H](C)[C@]23Cc2c(O)cc4c(c2O3)CN([C@@H](CCC(=O)O)C(=O)O)C4=O)C1(C)C (stereo partly drawn) | 0.763% (inactive) | inactive | inactive | – | – | – |

| Compound | activation [1] | Potency [2] | Potency [3] | Potency [1] | activity change, negative = inhibition [2] | activity change, negative = inhibition [3] |
| --- | --- | --- | --- | --- | --- | --- |
| C[C@@H]1CCC2C(C)(C)[C@H](O)CC[C@]2(C)[C@@]12Cc1c(O)cc3c(c1O2)CN(CCO)C3=O (stereo partly drawn) | 11.5% (inactive) | inactive | inactive | – | – | – |
| CC(C)(C)NC(=O)[C@H]1CC[C@H]2[C@@H]3CC[C@H]4NC(=O)CC[C@]4(C)[C@H]3CC[C@]12C | 21.7% (inactive) | inactive | inactive | – | – | – |
| C=Cc1ccc(O[C@@H]2O[C@H](CO[C@@H]3O[C@@H](C)[C@H](O)[C@@H](O)[C@H]3O)[C@@H](O)[C@H](O)[C@H]2O)cc1 | 0.893% (inactive) | inactive | inactive | – | – | – |
| COc1cc(C(C)=O)c(OC)c2c1OC(C)(C)C=C2 | 6.25% (inactive) | inactive | inactive | – | – | – |
| CC(C)C(NC(=O)c1ccc2ccccc2n1)C(=O)NC(CC(=O)O)C(=O)COc1c(F)cccc1F (stereo not drawn) | 2.33% (inactive) | inactive | inactive | – | – | – |
| CC1(C)CC[C@]2(C(=O)OC3OC(CO)C(O)C(O)C3O)CC[C@]3(C)C(=CCC4[C@@]5(C)C[C@@H](O)[C@H](OC6OC(C(=O)O)C(O)C(O)C6O)C(C)(C)C5CC[C@]43C)[C@@H]2C1 (stereo partly drawn) | -2.29% (inactive) | inactive | inactive | – | – | – |
| CC1(C(=O)O)CCCC2(C)C1CCC13CC(CCC21)C1(CO)OC31 (stereo not drawn) | -9.16% (inactive) | inactive | inactive | – | – | – |
| CC1CCC2(NC1)OC1C(=O)C3C4CCC5CC(O[C@@H]6O[C@H](CO)[C@@H](O)[C@H](O)[C@H]6O[C@@H]6O[C@@H](C)[C@H](O)[C@@H](O)[C@H]6O)CCC5(C)C4CCC3(C)C1C2C (stereo partly drawn) | 10.7% (inactive) | inactive | inactive | – | – | – |
| C[C@@H]1C[C@H]2[C@@H]3CCC4=CC(=O)C=C[C@]4(C)[C@@]3(F)[C@@H](O)C[C@]2(C)[C@@]1(O)C(=O)COP(=O)(O)O | -5.67% (inactive) | inactive | inactive | – | – | – |
| COc1cc2c(cc1OC)N1C(=O)C[C@]34C=CCN5CC[C@@H]2[C@@H](CC3)[C@]514 | 3.05% (inactive) | inactive | inactive | – | – | – |
| CCN(CC)C(=O)c1ccc(Nc2nc(OCC3CCCCC3)c3[nH]cnc3n2)cc1 | 8.04% (inactive) | inactive | inactive | – | – | – |
| C=C1CCC2(OC1)OC1CC3C4CC=C5CC(O)CC(O[C@@H]6OC[C@@H](O)[C@H](O)[C@H]6O)C5(C)C4CCC3(C)C1(O)C2C (stereo partly drawn) | 5.34% (inactive) | inactive | inactive | – | – | – |
| CC(C)=CCC/C(C)=C/CO[C@@H]1O[C@H](CO[C@@H]2OC[C@](O)(CO)[C@H]2O)[C@@H](O)[C@H](O)[C@H]1O | 2.29% (inactive) | inactive | inactive | – | – | – |
| O=C1NC2CCc3nc4ccccc4c(=O)n3C2=Nc2ccccc21 (stereo not drawn) | -8.93% (inactive) | inactive | inactive | – | – | – |
| C=C1C2(C)CC3C4(C)OC(C5OC56C4=CC(=O)OC6(C)C)C3(C)C13C(=O)OC(C)C3(O)C2=O (stereo not drawn) | -9.92% (inactive) | inactive | inactive | – | – | – |
| C/C(=C\C=C\C(C)C1CCC2(C)C3CCC4C(C)(C)C(=O)CCC45CC35CCC12C)C(=O)O (stereo not drawn) | 5.36% (inactive) | inactive | inactive | – | – | – |
| CC1=CC(=O)CC(C)(CO)C1(O)/C=C/C(C)O[C@@H]1O[C@H](CO)[C@@H](O)[C@H](O)[C@H]1O (stereo partly drawn) | -9.82% (inactive) | inactive | inactive | – | – | – |
| CC1(C)CC2C3=CCC4C5(C)CCC(OC6OC(CO)C(O)C(OC7OC(CO)C(O)C(OC8OC(CO)C(O)C(OC9OC(COC%10OC(CO)C(O)C(O)C%10O)C(O)C(O)C9O)C8O)C7O)C6O)C(C)(C)C5CCC4(C)C3(C)CCC2(C(=O)O)CC1O (stereo not drawn) | -24.4% (inactive) | – | – | – | 8.77% [at 11.2 µM] (inactive) | 1.03% [at 11.2 µM] (inactive) |
| C/C=C/C=C/[C@@H]1O[C@](O)([C@H](CC)C(=O)NC/C=C/C=C(\C)[C@@H](OC)[C@@H](C)[C@@H]2O[C@H](/C=C/C=C/C=C(\C)C(=O)c3c(O)ccn(C)c3=O)[C@H](O)[C@@H]2O)[C@H](O)[C@H](O)C1(C)C | 4.58% (inactive) | inactive | inactive | – | – | – |
| C[C@@H]1O[C@@H](O[C@H]2[C@H](O[C@H]3[C@H](O[C@H]4CC[C@@]5(C)C(CC[C@]6(C)C5CC=C5[C@@H]7CC(C)(C)C[C@@H](O)[C@]7(C)CC[C@]56C)[C@@]4(C)CO)O[C@H](C(=O)O)[C@@H](O)[C@@H]3O)OC[C@H](O)[C@@H]2O)[C@H](O)[C@H](O)[C@H]1O (stereo partly drawn) | 3.82% (inactive) | inactive | inactive | – | – | – |
| C[C@]1(OC(=O)/C=C/c2ccc(O)cc2)C[C@@H](O)[C@]2(O)C=CO[C@@H](O[C@@H]3O[C@H](CO)[C@@H](O)[C@H](O)[C@H]3O)C12 (stereo partly drawn) | 3.57% (inactive) | inactive | inactive | – | – | – |
| Nc1nc2c(nc(Br)n2[C@@H]2O[C@@H]3COP(=O)(O)O[C@H]3[C@H]2O)c(=O)[nH]1 | -14.3% (inactive) | inactive | inactive | – | – | – |
| COc1cc2c(c(O)c1OC/C=C(\C)CC/C=C(/C)CCC=C(C)C)CN(C(CCC(=O)O)C(=O)O)C2=O (stereo not drawn) | -30.5% (inactive) | inactive | inactive | – | – | – |
